# GLD-1 RNA inh: GLD-1-TGE RNA interaction inhibition (C. elegans) | Q17339 | purified GLD-1 + fluorescein TGE RNA, fluorescence polarization | inhibition, % at 5.96 µM | hit rate 0.44% among 320,000;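 active = percent inhibition above a per-plate cutoff, the plate mean of test compounds plus 3 SD, cut at about 30% in these data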;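 also: 0% = DMSO wells with GLD-1 and probe and 100% = wells lacking GLD-1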
# MEX-5 binding: C. elegans MEX-5 TCR-2 RNA binding activity; AID 1832; activity score (negative = inhibition of binding), % at 10 µM; Q9XUB2; MEX-5/FITC-TCR2 RNA binding, fluorescence polarization; hits give low values; hit rate 0.38% among 300,000;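 active = inhibition past about -25% in most replicates, and total fluorescence under double the plate's negative control median, limit read from the data; inconclusive = replicates evenly split on the limit, or fluorescence at least double controls; inactive = too little inhibition in most replicates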;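 also: 0% = DMSO and -100% = 5 µM competing unlabeled TCR2 RNA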
# EBV gp42 block: EBV gp42 inhibition; Q1HVG2; inhibition, % (tested at 21.74 µM); hit rate 0.42% among 220,000; Fluorescence polarization binding assay, mP read-out; in the data active = inhibition above about 50%
# E coli Lon inh: E. coli protease La inhibition; purified E. coli Lon protease, fluorescence polarization; hit rate 0.42% among 360,000; P0A9M0; inhibition, % at 7.94 µM; in the data active = inhibition above about 13%, passing the limit was not always enough;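 also: 0% = enzyme with probe and DMSO and 100% = no enzyme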
# BCLXL inh: blocks human Bcl-xL binding to Bim BH3 peptide; AID 2129; hit rate 0.7% among 320,000; inhibition, % at 10.9 µM; Q07817; GST-Bcl-xL / FITC-Bim BH3 peptide fluorescence polarization;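 active = inhibition above the mean of all tested compounds plus 3 SD, cutoff set per campaign, cut at about 30% in these data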;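 also: 0% = DMSO wells and 100% = unlabeled Bim-BH3 peptide competitor; inhibitors lower millipolarization by displacing the labeled peptide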
# Target sequence (Q07817 whole entry, looked up): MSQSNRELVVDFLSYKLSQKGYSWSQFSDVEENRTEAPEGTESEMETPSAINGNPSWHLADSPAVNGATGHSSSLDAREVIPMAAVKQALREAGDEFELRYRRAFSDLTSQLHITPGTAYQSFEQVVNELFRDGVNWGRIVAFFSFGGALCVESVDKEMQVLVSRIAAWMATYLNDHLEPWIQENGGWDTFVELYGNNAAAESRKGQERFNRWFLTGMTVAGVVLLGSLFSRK
# Starred values were filed as active, the others as inactive; i = inactive; ? = inconclusive; / = no result given. Sampled rows, rich in hits. Any-hit rate of the full collection: about 1.3%.
SMILES,GLD-1 RNA inh,MEX-5 binding,EBV gp42 block,E coli Lon inh,BCLXL inh
CCNC(=O)c1cc2c(=O)n3cccc(C)c3nc2n(CCc2ccccc2)c1=N,-2,-66*,-14,6,16
Oc1[nH]c2ccccc2c1N=Nc1ccc(F)cc1,-27,-62*,-122,i,-70
Cc1cc(C)nc(SCC(=O)Nc2sc3c(c2C#N)CCC(C)C3)n1 (stereo unspecified),-2,0,/,-2,-2
CCCCC1=CC2=C(c3ccco3)C(=O)C(C)(OC(=O)c3ccc(OC)cc3)C(=O)C2=CN1CCCN(CC)CC (stereo unspecified),34*,0,14,28,49*
Oc1ccc(/C=N/Nc2ccc(Cl)nn2)c(O)c1O,10,-48*,/,15,28
Cc1ccc2c(c1)C1C=CCC1C(C(=O)O)N2 (stereo unspecified),10,-1,79*,/,62*
O=S(=O)(Nc1ccc(-c2cnco2)cc1)c1ccccc1,10,-2,-8,-5,31*
Cc1ccc(NC(=O)/C(=C\c2cccnc2)NC(=O)c2ccco2)cc1,29,-3,-2,1,89*
Cc1cc(C)cc(-n2ncc3c2CCCC3NC(=O)c2csnn2)c1 (stereo unspecified),0,1,/,-16,4
O=C(O)/C=C/c1ccc(-n2ccnc2)cc1,5,-2,-8,1,-4
COc1ccccc1CN(C(=O)CNC(=O)c1ccco1)C(C(=O)NCC1CCCO1)c1ccc(OC)c(OC)c1 (stereo unspecified),-5,-5,/,2,5
O=C(N/N=C/c1c[nH]c2ccccc12)c1cccc(Cl)c1,7,-1,/,0,-3
O=C(N=Nc1ccc(NOC(=O)c2ccccc2Br)cc1)c1ccccc1O,-1,-1,51*,/,16
COc1cc(/C=C(/C#N)c2nc(-c3cc4ccccc4oc3=O)cs2)cc([N+](=O)[O-])c1O,/,/,64*,/,/
Cc1ccc(NC(=O)CSc2nnc3c(n2)[nH]c2ccccc23)cc1,7,-1,/,-7,1
Oc1ccccc1C=NC1=NN(c2cccc(C(F)(F)F)c2)CC1,-3,1,113*,-8,10
COc1ccc2cc(/C=C3\SC(=S)NC3=O)c(N3CCOCC3)nc2c1,-5,-26*,-7,-52,-20
Cc1ccc(NC(=O)CN2C(=O)S/C(=C/c3ccc(O)c([N+](=O)[O-])c3)C2=O)cc1C,/,/,65*,0,/
C=CC1=C2C=C(C3CC3)N(C3CC3)C=C2C(=O)C(C)(OC(=O)c2ccco2)C1=O (stereo unspecified),16,-7,/,11,31*
Cc1cc(O)c2c(c1O)C(=O)[C@]13C(=C2O)C(=O)[C@@H]2[C@@H](O)[C@H]1[C@@H]1[C@H](O)[C@H]3C(=O)C3=C(O)c4c(O)cc(C)c(O)c4C(=O)[C@]312,30,/,/,27*,/
OC[C@H]1O[C@@H](c2nc3ccc(-c4nc(-c5ccc(Br)cc5)no4)cc3[nH]2)C[C@@H]1O,/,/,/,-5,/
C=CCn1c(O)c(C2=c3ccccc3=NC2=O)sc1=Nc1ccc(O)cc1,-1,1,2,-4,10
CCn1c(C)nnc1SCC(=O)Nc1ccc(N2CCOCC2)cc1,10,0,/,-9,1
COc1ccc(NC(=O)c2sc3nc(-c4cccnc4)ccc3c2N)cc1,69*,-55*,84*,4,108*
CCCCNC(=O)c1ccc2nc(-c3ccco3)c(-c3ccco3)nc2c1,8,0,10,2,41*
SMILES,GLD-1 RNA inh,MEX-5 binding,EBV gp42 block,E coli Lon inh,BCLXL inh
COCc1cc(=O)[nH]c(/N=C(\N)Nc2cccc(Cl)c2)n1,-5,1,-2,-4,2
O=C(COC(=O)c1ccc(O)cc1O)NC1CC1,2,/,/,-4,0
Nc1c(C(=O)Nc2ccccc2)sc2nc(-c3cccnc3)ccc12,2,-13,20,/,16
Cc1oc2c(CN3CCC(C)CC3)c(O)ccc2c(=O)c1-c1ccccc1,14,-1,/,-4,34*
O=C1c2cccc(O)c2C(=O)c2c(O)cc(CO)cc21,81*,-9,/,/,93*
COC1CCN(C(=O)CC2C(=O)NCCN2CC(C)(C)C)CC1 (stereo unspecified),28,-1,-3,3,45*
COc1ccc(C(=O)NC(=S)NNC(=O)c2cnccn2)cc1,-4,-3,-6,2,-2
Cc1noc(C)c1COc1ccc(C(=O)OCC(=O)Nc2ccc(C(=O)N(C)C)cc2)cc1,6,2,/,5,-2
O=[N+]([O-])c1cccc(/C=C/c2nc(C=Nc3ccccc3)c(O)o2)c1,-14,-43*,-3,-9,-31
